Assay results published in PubChem BioAssay (EPA / NIEHS).
The source made the active and inactive calls. How the source made its calls: active means hit-call score of the fitted dose curve at least 0.9, where 1 is the maximum; inactive means score below 0.9.

Read-out: Interleukin-8 (IL8), CXCL8 (gene 3576)
Experiment: BSK_LPS_IL8: BioMAP Diversity Plus: LPS Assay for Interleukin-8 (IL8) Biomarker Activity (AID 2283078)
Settings: primary human HUVEC with PBMC; actives raise or lower the signal
Procedure, shortened: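 Readout is IL-8 by ELISA, taken 24 h after compounds were added to LPS-stimulated endothelial/PBMC co-cultures. Both increases and decreases relative to DMSO control were scored through bidirectional fitting.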

Row | SMILES | outcome | AC50
1 | CCCCCCC(O)CCCCCCCCCCC(=O)OC (stereo not given) | inactive | 
2 | CCC(C)=NO | inactive | 
3 | Cc1cc(-n2nc3ccc(Cl)cc3n2)c(O)c(C(C)(C)C)c1 | inactive | 
4 | Oc1cccc2ccccc12 | inactive | 
5 | CN(C)c1ccc(C(c2ccccc2)c2ccc(N(C)C)cc2)cc1 |  | 15.2 µM (active)
6 | CC[N+](CC)(CC(=O)Nc1c(C)cccc1C)Cc1ccccc1 (tested in a mixture with another compound) | inactive | 

Read-out: not listed separately
Experiment: BSK_LPS_SRB: Viability Assessment in the BioMAP Diversity Plus: LPS Assay (AID 2283079);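 further: total protein by sulforhodamine B absorbance as a cytotoxicity measure; measured one day after compound addition; fitted in both directions against DMSO so loss or gain of signal counts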
Settings: primary human HUVEC with PBMC
Procedure, shortened: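 Readout is SRB absorbance at 560 nm (0.1% stain, TCA-fixed parallel cultures) as a total-protein cytotoxicity measure. Cells: primary human umbilical vein endothelium plus peripheral blood mononuclear cells, 24 h after chemical exposure; DMSO served as baseline.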

Row | SMILES | outcome | AC50
7 | CCCCCCC(O)CCCCCCCCCCC(=O)OC (stereo not given) | inactive | 
8 | CCC(C)=NO | inactive | 
9 | Cc1cc(-n2nc3ccc(Cl)cc3n2)c(O)c(C(C)(C)C)c1 | inactive | 
10 | Oc1cccc2ccccc12 | inactive | 
11 | CN(C)c1ccc(C(c2ccccc2)c2ccc(N(C)C)cc2)cc1 |  | 12.5 µM (active)
12 | CC[N+](CC)(CC(=O)Nc1c(C)cccc1C)Cc1ccccc1 (tested in a mixture with another compound) | inactive | 

Read-out: Monocyte Chemoattractant Protein-1 (MCP1), CCL2 (gene 6347)
Experiment: BSK_LPS_MCP1: BioMAP Diversity Plus: LPS Assay for Monocyte Chemoattractant Protein-1 (MCP1) Biomarker Activity (AID 2283081);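 on AC50: secreted MCP-1 protein quantified by ELISA in culture supernatant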
Settings: primary human HUVEC with PBMC; actives raise or lower the signal
Procedure, shortened: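 Human endothelial–PBMC co-cultures were dosed with chemical, then LPS-driven MCP-1 levels were quantified by ELISA at 24 h. Activity in either direction was fitted versus DMSO negative control.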

Row | SMILES | outcome | AC50
13 | CCCCCCC(O)CCCCCCCCCCC(=O)OC (stereo not given) | inactive | 
14 | CCC(C)=NO | inactive | 
15 | Cc1cc(-n2nc3ccc(Cl)cc3n2)c(O)c(C(C)(C)C)c1 | inactive | 
16 | Oc1cccc2ccccc12 | inactive | 
17 | CN(C)c1ccc(C(c2ccccc2)c2ccc(N(C)C)cc2)cc1 |  | 13.2 µM (active)
18 | CC[N+](CC)(CC(=O)Nc1c(C)cccc1C)Cc1ccccc1 (tested in a mixture with another compound) | inactive | 

Read-out: not listed separately
Experiment: BSK_LPS_PGE2: BioMAP Diversity Plus: LPS Assay for Prostaglandin E2 (PGE2) Biomarker Activity (AID 2283082);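 on AC50: secreted prostaglandin E2 measured by ELISA in LPS-stimulated co-culture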
Settings: primary human HUVEC with PBMC; actives raise or lower the signal
Procedure, shortened: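 Compounds were added to the LPS co-culture of endothelium and PBMC, and PGE2 was measured by ELISA after 24 h. Responses in either direction were fitted with DMSO as baseline.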

Row | SMILES | AC50 | outcome
19 | CCCCCCC(O)CCCCCCCCCCC(=O)OC (stereo not given) | 1.73 µM (active) | 
20 | CCC(C)=NO |  | inactive
21 | Cc1cc(-n2nc3ccc(Cl)cc3n2)c(O)c(C(C)(C)C)c1 |  | inactive
22 | Oc1cccc2ccccc12 |  | inactive
23 | CN(C)c1ccc(C(c2ccccc2)c2ccc(N(C)C)cc2)cc1 |  | inactive
24 | CC[N+](CC)(CC(=O)Nc1c(C)cccc1C)Cc1ccccc1 (tested in a mixture with another compound) |  | inactive

Read-out: Macrophage colony-stimulating factor (MCSF), CSF1 (gene 1435)
Experiment: BSK_LPS_MCSF: BioMAP Diversity Plus: LPS Assay for Macrophage colony-stimulating factor (MCSF) Biomarker Activity (AID 2283083)
Settings: primary human HUVEC with PBMC; actives raise or lower the signal
Procedure, shortened: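 ELISA readout of M-CSF after 24 h compound exposure in a human endothelial/PBMC co-culture. Activity, in either direction, is fitted relative to DMSO vehicle.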

Row | SMILES | outcome | AC50
25 | CCCCCCC(O)CCCCCCCCCCC(=O)OC (stereo not given) | inactive | 
26 | CCC(C)=NO | inactive | 
27 | Cc1cc(-n2nc3ccc(Cl)cc3n2)c(O)c(C(C)(C)C)c1 | inactive | 
28 | Oc1cccc2ccccc12 | inactive | 
29 | CN(C)c1ccc(C(c2ccccc2)c2ccc(N(C)C)cc2)cc1 |  | 8.45 µM (active)
30 | CC[N+](CC)(CC(=O)Nc1c(C)cccc1C)Cc1ccccc1 (tested in a mixture with another compound) | inactive | 
